Experiment [1] concerns the target Thyrotropin receptor (Homo sapiens) (UniProt P16473). In words: qHTS assay to identify small molecule agonists of the thyroid stimulating hormone receptor (TSHR) signaling pathway (AID 1224843; calls by dose curve; further: nearly all actives have a fitted effect of over 45% in size). In outline:
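TSHR-HEK293 cells in agonist mode, 30 min room-temperature step, then cAMP measured by competitive HTRF (cAMP-d2 with anti-cAMP cryptate) after 1 h at room temperature. Tested at 15 concentrations in triplicate.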

Experiment [2] is described as follows: qHTS assay to identify small molecule agonists of the hypoxia (HIF-1) signaling pathway - cell viability counter screen (AID 1224844; calls by dose curve; further: nearly all actives have a fitted effect of over 50% in size). The method, boiled down: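 Luminescent ATP content (CellTiter-Glo, 30 min, room temperature) served as the viability measure in HRE-bla ME-180 cells exposed to compounds for 17 hrs in low-serum medium (0.5% dialyzed FBS).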
(In general: qHTS replaces the single test concentration by a dilution series.)

Experiment [3] is described as follows: qHTS assay to identify small molecule agonists of H2AX (AID 1224845; active means well fitted activation curve with a large enough effect in the signal ratio in the repeat runs, not every such curve was filed as active; the % refers to the signal ratio). The method, boiled down: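 Wild-type CHO-K1 cells, plated overnight, exposed 3hr at 37C to 15 concentrations (0.76% DMSO final). Lysed, then HTRF anti-pH2AX (S139) cryptate and anti-H2AX-d2 antibodies, 24 hr room temperature; 665/620 nm emission read.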
The nature of experiment [4]: qHTS assay to identify small molecule agonists of the hypoxia (HIF-1) signaling pathway (AID 1224846; active means well fitted activation curve with a large enough effect in the signal ratio in the repeat runs, not every such curve was filed as active; the % refers to the signal ratio). In outline: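 Measured by blue/green FRET after loading CCF4-AM: beta-lactamase expressed from a hypoxia response element in ME-180 cells. Test agents were delivered in DMSO and left 17 hrs; cells had been plated 5 hrs earlier in low-serum (0.5% dialyzed FBS) medium.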

Experiment [5] is described as follows: qHTS assay to identify small molecule agonists of H2AX - cell viability counter screen (AID 1224847; calls by dose curve; further: top concentration of the series differs between compounds; nearly all actives have a fitted effect of over 30% in size). The method, boiled down: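 CHO-K1 wt, 1000 cells/well, o/n 37C; cpds 15 conc, 3 h 37C, 0.76% DMSO; CellTiter-Glo, 30 min RT, luminescence.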
A short description of experiment [6]: qHTS RealTime-Glo MT Cell Viability Assay in HepG2 cells - 24 hour (AID 1224867). Further: nearly all actives have a fitted effect of over 50% in size. The method, boiled down: (§1)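 HepG2 cells (600/well) were dispensed with RealTime-Glo reagents, incubated 5 h at 37 °C, then treated with compounds in DMSO for up to 40 h. Nonlytic NanoLuc luminescence reflecting viable cells was read at each stated time point.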
Experiment [7] can be described thus: qHTS RealTime-Glo MT Cell Viability Assay in HEK293 cells - 32 hour (AID 1224868). Further: nearly all actives have a fitted effect of over 50% in size. Further: potency means the concentration at half of the fitted maximal effect. The method, boiled down:
(§2)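 HEK293 cells seeded with NanoLuc/prosubstrate reagent, rested 5 h at 37 C, then dosed and kept at 37 C up to 40 h. Nonlytic real-time luminescence from viable cells read at 0, 8, 16, 24, 32 and 40 h.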

The nature of experiment [8]: A CellTox Green Cytotoxicity Assay to monitor cytotoxicity in HEK293 cells - 0 hour (AID 1224869). Further: nearly all actives have a fitted effect of over 50% in size. In outline: (§3)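 Each value comes from one timepoint of a single continuous run in which HEK293 cells with CellTox Green were exposed to compound for up to 40 h at 37 C, dye fluorescence rising with cell death.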
Experiment [9] can be described thus: qHTS RealTime-Glo MT Cell Viability Assay in HepG2 cells - 40 hour (AID 1224870). Further: nearly all actives have a fitted effect of over 50% in size. The method, boiled down: (§4)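 HepG2 cells (600/well) mixed with RealTime-Glo MT reagent, settled 5 h at 37 C/5% CO2 before compound addition. Nonlytic NanoLuc luminescence from viable-cell prosubstrate reduction read repeatedly during 40 h treatment at 37 C.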
Experiment [10] can be described thus: A CellTox Green Cytotoxicity Assay to monitor cytotoxicity in HEK293 cells - 40 hour (AID 1224871). Further: nearly all actives have a fitted effect of over 45% in size. The method, boiled down:
as §3

A short description of experiment [11]: qHTS RealTime-Glo MT Cell Viability Assay in HEK293 cells - 16 hour (AID 1224872). Further: nearly all actives have a fitted effect of over 50% in size. Further: potency means the concentration at half of the fitted maximal effect. In outline:
as §2

A short description of experiment [12]: qHTS RealTime-Glo MT Cell Viability Assay in HepG2 cells - 8 hour (AID 1224873). Further: nearly all actives have a fitted effect of over 55% in size. The method, boiled down: as §4
A short description of experiment [13]: qHTS RealTime-Glo MT Cell Viability Assay in HEK293 cells - 40 hour (AID 1224874). Further: nearly all actives have a fitted effect of over 50% in size. Further: potency means the concentration at half of the fitted maximal effect. The settings on record: RealTime-Glo luminescence; max response: hits give low values. In outline:
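qHTS format; HEK293 cells with NanoLuc/prosubstrate reagent, 37 C/5% CO2 for 5 h pre-dosing; compounds 23 nL in DMSO; luminescence at each time point reflects viable cells.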

A short description of experiment [14]: A CellTox Green Cytotoxicity Assay to monitor cytotoxicity in HEK293 cells - 24 hour (AID 1224875). Further: nearly all actives have a fitted effect of over 45% in size. In outline:
as §3

A short description of experiment [15]: A CellTox Green Cytotoxicity Assay to monitor cytotoxicity in HepG2 cells - 16 hour (AID 1224876). Further: nearly all actives have a fitted effect of over 45% in size. In outline:
(§5)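 Continuous culture of HepG2 cells with a membrane-impermeant DNA dye; rising fluorescence marks dead cells. Compound exposure lasted up to 40 h at 37 C, with reads every 8 h from 0 h.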

Experiment [16] can be described thus: qHTS RealTime-Glo MT Cell Viability Assay in HepG2 cells - 32 hour (AID 1224877). Further: nearly all actives have a fitted effect of over 55% in size. The method, boiled down:
as §1

The nature of experiment [17]: A CellTox Green Cytotoxicity Assay to monitor cytotoxicity in HepG2 cells - 24 hour (AID 1224878). Further: nearly all actives have a fitted effect of over 45% in size. In outline:
as §5

Experiment [18] in a line: A CellTox Green Cytotoxicity Assay to monitor cytotoxicity in HepG2 cells - 40 hour (AID 1224879). Further: nearly all actives have a fitted effect of over 40% in size. The method, boiled down: as §5
Experiment [19] in a line: qHTS assay to identify small molecule antagonists of the estrogen related receptor (ERR) signaling pathway from Tox21 library (AID 1224848). Further: nearly all actives have a fitted effect of over 50% in size. Further: potency means the concentration at half of the fitted maximal effect. In outline: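 ERR reporter cell line (from NTP) seeded 2,000 cells/well, rested 6 h at 37 C/5% CO2, then pin-dosed with compounds in DMSO. After 18 h at 37 C, ONE-Glo added; luminescence read after 30 min at room temperature.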
Experiment [20] can be described thus: qHTS assay to identify small molecule agonists of the estrogen related receptor (ERR) signaling pathway from Tox21 library (AID 1224849; calls by dose curve; further: nearly all actives have a fitted effect of over 15% in size). As to conditions: ERR reporter cell line, ONE-Glo luciferase, 18 h. The method, boiled down: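 We plated ERR reporter cells, waited 6 h, added compounds in DMSO by pin tool and incubated them 18 h at 37 C. ONE-Glo was then added and luminescence read after 30 min.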

These results are taken from PubChem BioAssay (Tox21).

“And” between values parts separate entries of the source, which are not always exact repeats. Equal values may be shown once. Values without a mark were called inactive. Results filed as inconclusive are left out. The source made the active and inactive calls. Unless noted, the call rests on the fitted dose curve; in most records, active means well fitted curve in the direction sought with a large enough effect in the repeat runs; inconclusive means weak or mixed curves; inactive means no such curve, though single readings can be large; an effect the other way counts as inactive or inconclusive.
On the % scale 0 is the no-effect control and ±100 the full control effect.

Thyrotropin receptor (Homo sapiens), sequence (P16473 whole entry, looked up): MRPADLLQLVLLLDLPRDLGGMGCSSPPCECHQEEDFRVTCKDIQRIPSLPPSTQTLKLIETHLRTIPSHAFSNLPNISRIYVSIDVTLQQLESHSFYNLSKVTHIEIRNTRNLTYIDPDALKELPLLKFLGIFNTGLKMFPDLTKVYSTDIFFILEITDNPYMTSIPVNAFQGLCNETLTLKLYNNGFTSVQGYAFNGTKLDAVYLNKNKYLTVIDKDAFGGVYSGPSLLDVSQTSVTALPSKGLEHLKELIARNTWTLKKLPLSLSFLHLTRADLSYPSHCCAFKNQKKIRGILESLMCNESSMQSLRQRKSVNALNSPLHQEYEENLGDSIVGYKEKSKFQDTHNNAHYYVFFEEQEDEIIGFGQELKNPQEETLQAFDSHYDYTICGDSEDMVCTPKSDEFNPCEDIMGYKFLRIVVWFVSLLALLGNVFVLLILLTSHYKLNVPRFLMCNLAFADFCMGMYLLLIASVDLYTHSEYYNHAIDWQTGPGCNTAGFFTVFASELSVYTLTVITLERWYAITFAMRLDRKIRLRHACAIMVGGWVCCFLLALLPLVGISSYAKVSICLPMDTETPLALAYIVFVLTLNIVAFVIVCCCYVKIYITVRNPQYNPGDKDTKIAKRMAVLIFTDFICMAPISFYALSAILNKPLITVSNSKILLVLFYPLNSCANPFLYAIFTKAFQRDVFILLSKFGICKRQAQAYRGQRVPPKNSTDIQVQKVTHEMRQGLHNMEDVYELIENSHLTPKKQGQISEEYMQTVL

`CCN1CCCC1=O`: the Potency entry in experiment [1], in experiment [2], in [3], in [5], in [7] and in experiment [8] was “inactive” in each case. Also, the Potency result in experiment [10], in [11], in experiment [14], in experiment [15], in experiment [17] and in experiment [18] was “inactive” throughout. Moreover, the result in [4], in experiment [6], in [9], in experiment [12] and in [16] was inactive. Besides, in experiment [13], the max response is 0.414% and 1.37%.
`COCCOCCOC`: the Potency result in experiment [1], in experiment [2], in experiment [3], in [5], in experiment [7] and in experiment [8] was “inactive” in each case. Further, the Potency entry in experiment [10], in experiment [11], in [14], in [15], in experiment [17] and in experiment [18] was “inactive” each time. Further, the result in experiment [4], in experiment [6], in experiment [9], in experiment [12] and in experiment [16] was inactive. Moreover, the max response in experiment [13] was 13% and 10.3%.
Regarding `CCCCCCCCOc1ccc(C(=O)c2ccccc2)c(O)c1`, the Potency entry in experiment [1], in [2], in experiment [3], in [5], in [19] and in experiment [7] was “inactive” throughout. The Potency result in experiment [8], in experiment [10], in [11], in experiment [14], in [17] and in experiment [18] was “inactive” in each case. In addition, the outcome in [4], in [6], in experiment [9], in experiment [12] and in experiment [16] was inactive. In addition, the activity change, positive = activation in [20] (at 42.5 µM (top of the series)) is -7.25%; in experiment [20] (at 92.4 µM (top of the series)) it was 6.94% and -4.94%. For the same molecule, in experiment [13], the max response was -20.9% and 7.71% and 4.9%.
`C[C@]12CC[C@@H]3c4ccc(O)cc4C[C@@H](CCCCCCCCCS(=O)CCCC(F)(F)C(F)(F)F)[C@H]3[C@@H]1CC[C@@H]2O` (stereo not given in full): the Potency result in experiment [1], in experiment [2], in experiment [3], in experiment [5], in [8] and in experiment [10] was “inactive” each time. Moreover, the Potency entry in experiment [14], in experiment [15] and in [18] was “inactive” throughout. Moreover, the result in [4], in experiment [6], in [9] and in experiment [16] was inactive. For the same molecule, the Potency in experiment [19] was 6.85 µM (active) and 5.7 µM (active) and 5.96 µM (active); in [7], 43.6 µM (active); in experiment [11] it was 43.6 µM (active); in [13] it was 43.6 µM (active). For the same molecule, the activity change, positive = activation in [20] (at 42.5 µM (top of the series)) is -35% and -33.1%; in experiment [20] (at 92.4 µM (top of the series)), -37.7%.
As for `C=CCOC(=O)CC(C)C`, the Potency result in experiment [1], in [2], in [3], in experiment [5], in experiment [19] and in experiment [7] was “inactive” throughout. Also, the Potency result in experiment [8], in [10], in experiment [11], in experiment [14] and in experiment [18] was “inactive” in each case. For the same molecule, the call in experiment [4], in experiment [6], in experiment [9], in experiment [12] and in [16] was inactive. Further, in experiment [20] (at 92.4 µM (top of the series)), the activity change, positive = activation is 8.22% and 2.25%. Further, the max response in [13] is 4.01% and 4.38%.
Consider `C1CNCCN1`, for which the Potency entry in experiment [1], in experiment [2], in experiment [3], in experiment [5], in experiment [7] and in experiment [8] was “inactive” in each case. Further, the Potency result in experiment [10], in experiment [11], in experiment [14], in [17] and in experiment [18] was “inactive” in each case. The call in experiment [4], in experiment [6], in experiment [9], in experiment [12] and in experiment [16] was inactive. The max response in experiment [13] was 0.515% and 0.916%.
